Values without a mark were called inactive. No rule for the calls is given here.
Target: VTCN1, Q7Z7D3
Sequence (Q7Z7D3 whole entry): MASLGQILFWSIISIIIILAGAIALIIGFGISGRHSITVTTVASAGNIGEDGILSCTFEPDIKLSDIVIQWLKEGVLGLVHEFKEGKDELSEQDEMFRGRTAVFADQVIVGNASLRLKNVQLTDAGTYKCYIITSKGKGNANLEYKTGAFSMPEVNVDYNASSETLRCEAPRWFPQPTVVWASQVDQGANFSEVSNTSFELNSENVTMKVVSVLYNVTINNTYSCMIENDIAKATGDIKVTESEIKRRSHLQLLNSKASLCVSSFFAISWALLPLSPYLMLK

| Binder | binding in a display sort |
| --- | --- |
| design_600_24101276-ad9d-4944-b73e-53bb160363ad_1497_dldesign_0_cycle1_af2pred (protein) DEAHKRAKALYEEDRALQKELRKKAKEAKEMAKEFADDPVWKAKAEEASKLNLQALFDPENKETREKGEKTYEEVYKKYKELKKKK | not found |
| design_600_24101276-ad9d-4944-b73e-53bb160363ad_953_dldesign_0_cycle1_af2pred (protein) DAKKAAADALVATAAAEDPSLKPLAQEVADKAIASEDGLKAAKEGMTALAKKYPEYAKAFAAAMQAFYETYNEAEFKKKKA | not found |
| design_600_24101276-ad9d-4944-b73e-53bb160363ad_1344_dldesign_0_cycle1_af2pred (protein) SFKKEAAIESSKELLDQAVAAAKADPARATEIAKTGLKKATERAKKAGEEAYKTVKEYGEKLLAEVEAAAKAAA | not found |
| design_600_24101276-ad9d-4944-b73e-53bb160363ad_2244_dldesign_0_cycle1_af2pred (protein) MEEEKKKEEKKKELKEKLKELEKKAEEAAKAAKADPAHLPELAAVAQELYQLSAEAEFEGDKETAEKAKEVARKAREVGKAARAA | not found |
| design_600_24101276-ad9d-4944-b73e-53bb160363ad_1012_dldesign_0_cycle1_af2pred (protein) VEELVKKAAEKKEKAVELIDEGKLEEAEKEAEELKKLAEEIKKKDPKLGEEALKGARALKRLIKEAKEAEEK | not found |
| design_600_24101276-ad9d-4944-b73e-53bb160363ad_2443_dldesign_0_cycle1_af2pred (protein) VEEAEKRAKRLKEEAEKAAKELAKEGGEEKAKELLEKAKEAAEKFLEAAKKGDGKAAADYLSEARGYIAELRIEAKKLK | not found |
| design_600_24101276-ad9d-4944-b73e-53bb160363ad_2181_dldesign_0_cycle1_af2pred (protein) MSAAADAQLLLERAEQALAAAEANPELAPAANERIAAAAERLLGPEAAAALRAIAEEHADDPVAAVRAQYEYVAALAEKAEA | not found |
| design_600_24101276-ad9d-4944-b73e-53bb160363ad_984_dldesign_0_cycle1_af2pred (protein) AKEEDLKKAEEELKKFAEEAAKELKEAGAKKQDIESTKEYGEHRAEAVVTTSKKKGLSPEELKKLVKEAKERIKKYKENKL | not found |
| design_600_24101276-ad9d-4944-b73e-53bb160363ad_1928_dldesign_0_cycle1_af2pred (protein) GALEEAKKVIEDARDKLSAVAAKKSPEYAKEVADNLEKVAKGEGVKEHATRAAEVLAEADPENAAELKKYLAEAVQTYLQLRAEAEK | not found |
| design_600_24101276-ad9d-4944-b73e-53bb160363ad_1044_dldesign_0_cycle1_af2pred (protein) MTPEERKALALKEQAEHTAKAGKKLGAKDPEAALKAAERLKKLAERAKKTGTEEGKEAAKLAEEYAKELEKLAKKAKE | not found |
| design_600_24101276-ad9d-4944-b73e-53bb160363ad_894_dldesign_0_cycle1_af2pred (protein) MTVEEYLKQAKEAGEEAIKILKETAKKDPSSKDVADMLIKAVETTLKEGSEKAKKEGAEKAKQLLEKMKLGLRTAKRLLENVERSE | not found |
| design_600_24101276-ad9d-4944-b73e-53bb160363ad_1440_dldesign_0_cycle1_af2pred (protein) SEKVKKDSEAIRKLVKAVKEAGKAAKAAAKAAPEVAAVAEAAQKASAQLVFEALDEENIEEAAKKAEEAIKAAAEAVKAAAKAAK | not found |
| design_600_24101276-ad9d-4944-b73e-53bb160363ad_2022_dldesign_0_cycle1_af2pred (protein) MKEEAKKLAKEAKEKAKEGAANPAYKKAITLYNEALADFRAAEATGSKEAFEEGKEYFKKAEEEEKKVKEKLEKE | not found |
| design_600_24101276-ad9d-4944-b73e-53bb160363ad_1742_dldesign_0_cycle1_af2pred (protein) MEEKYKKAKELLEKAKEEFKKGNYEKALKLAAESVALGYEALGDEEEAKKAKEKAEEALKNPETLGAVAGELLAEAKGLVHLLEIKIN | not found |
| design_600_24101276-ad9d-4944-b73e-53bb160363ad_1181_dldesign_0_cycle1_af2pred (protein) AAEEEIKKAITEAKDAALDSAYIAAKDPSKAAEAEAAYNAALGKLEEALKVLDEETRKKAIQSVKNIRDSTYEASKKSLKS | not found |
| design_600_24101276-ad9d-4944-b73e-53bb160363ad_1035_dldesign_0_cycle1_af2pred (protein) EKLEEAEKERDKAVDKLAALVAKALGPEAGAKARAAAKKGLAALKAVVAEAAKTSGLTAELAKALHEVYQATAEAELLKKK | binds (active) |
| design_600_24101276-ad9d-4944-b73e-53bb160363ad_2193_dldesign_0_cycle1_af2pred (protein) SLEKEIEKLAKELKKAKELDPKTAAEELRKIAKEARKVGKEAAKKDKELAKKAAKLAQEAYEAAAEKEQQARLE | not found |
| design_600_24101276-ad9d-4944-b73e-53bb160363ad_1735_dldesign_0_cycle1_af2pred (protein) SEEEEKLREENRKIAEKERNAHVAKAAAKLVEKATPEEAVAILEKAAKAASDTEFFLALAKKVKAEGKKGVKEAVKALKKRAKEL | not found |
| design_600_24101276-ad9d-4944-b73e-53bb160363ad_1872_dldesign_0_cycle1_af2pred (protein) HSEEELKLLERMREIRKRAKEAVKLLKELGEKELGEKYAKEIADLLYQSIDDPENQEKYVEEAEAKAEELEKLAEEAKKKAEE | binds (active) |

| Binder | binding in a display sort |
| --- | --- |
| design_600_24101276-ad9d-4944-b73e-53bb160363ad_2225_dldesign_0_cycle1_af2pred (protein) MSEGLKEAAKELVEELRETIATKSPEQARGELTLARSSAKSIEKLDPESGKELLAKVEELEKELEAKAAA | not found |
| design_600_24101276-ad9d-4944-b73e-53bb160363ad_2321_dldesign_0_cycle1_af2pred (protein) AQKAKNEAESLLTRAEQALEAGVSGDAEQAKKAAEKIEEYAKKAEEIGKKYPEVKEYAEKKAEEIKELAKKAKEAAKKK | not found |
| design_600_24101276-ad9d-4944-b73e-53bb160363ad_2105_dldesign_0_cycle1_af2pred (protein) NMEEAKKLLKETEKAAKKAVEIAGEEAKPAAEKAIKVAEKFLKYGDVEALKDILAATKAYLAKVEAEKAAAA | not found |
| design_600_24101276-ad9d-4944-b73e-53bb160363ad_2211_dldesign_0_cycle1_af2pred (protein) SEAYEEAKKEAEAAVKALKELAKEKPEAKEKAEKLIKRVEEELKKAEEGNEEAARIAKGSIEARKLAAESVLKT | not found |
| design_600_24101276-ad9d-4944-b73e-53bb160363ad_1688_dldesign_0_cycle1_af2pred (protein) GLKEEGKKKIKEIKELAKKALENPEKAEEYVKKARELAKEVAEKLPELGKEAAEAAQEALENRAEGKAKLAREK | not found |
| design_600_24101276-ad9d-4944-b73e-53bb160363ad_2034_dldesign_0_cycle1_af2pred (protein) DEKVKKAKEEAEKISKEGVELAKKGAENPEKYEEYEKKAKELFDKAMAIAKEVAKENPEGGAKIAEIVHTLRAEAKAVIAKIK | not found |
| design_600_24101276-ad9d-4944-b73e-53bb160363ad_1891_dldesign_0_cycle1_af2pred (protein) GLEEEKKAVEEQKKKVEETGKKALEMAKSGEKAEEGLESLKKLIEETKEFAKKSKLKALAAEVTQLALEKLSEAKFELSKSKA | not found |
| design_600_24101276-ad9d-4944-b73e-53bb160363ad_1238_dldesign_0_cycle1_af2pred (protein) AVKEQAKALAEAGLKADVETAKKYAAAAVLLAFDSSDTEDVKYAAELLKKAAKEATDPEKKEAFERAARVVERAAEDMRKAEER | not found |
| design_600_24101276-ad9d-4944-b73e-53bb160363ad_1759_dldesign_0_cycle1_af2pred (protein) GEEASKKAKEDAKLVSEAAKYAKEAGKYAKKIAELKPEKAEEAKKIKEKSAKLLYELADNIEDEEKAKEYLDEIKKLYKEAEELYKEA | not found |
| design_600_24101276-ad9d-4944-b73e-53bb160363ad_1967_dldesign_0_cycle1_af2pred (protein) GNKKLAAELLKKSIEYFIEAVKSKKLSTASGYASKSAVYFAKAVYVGTGVPPEVAYKVRLIVLEIGLKAIEKRQEELKKKE | not found |
| design_600_24101276-ad9d-4944-b73e-53bb160363ad_768_dldesign_0_cycle1_af2pred (protein) AEDLKKAIEKIKKEVGEEAAKLVGEALKAKQAAADDPSLAETQLKKVEELEKEAKKLDPKAAKLVSKIKKVVKRMVEN | not found |
| design_600_24101276-ad9d-4944-b73e-53bb160363ad_1889_dldesign_0_cycle1_af2pred (protein) MAEKEALIAELKAKAAEAKAKGAAGSAGEQFQWDVIAAGYEKGAEAAKKAKTAEEAKKAAKEAVEKAKRVAEHIKKSEEEAEKRA | not found |
| design_600_24101276-ad9d-4944-b73e-53bb160363ad_1965_dldesign_0_cycle1_af2pred (protein) SEELEKVAKEAKEAAKERIEYAKKAAEANPALAETAKRMIEGAKELAKKVEKYAKEGDLKKAERERLRIESRKEQAKETLKKL | not found |
| design_600_24101276-ad9d-4944-b73e-53bb160363ad_769_dldesign_0_cycle1_af2pred (protein) NEELIKFKAKAYSTAYSTAHTVAAAEKIAKTGTPEEAAKAKAAAAKALARLKEVGKEAKKKGPEYAKAFEEAAKEGEKVLKELLA | not found |
| design_600_24101276-ad9d-4944-b73e-53bb160363ad_1218_dldesign_0_cycle1_af2pred (protein) DEEKKKKAAEALDKAAELAKKAAEDEKYLPEALKALKETAKLAGEALGAEAAHAILEARAVVKAKGKEGAKEAAEVLEELRKKVR | not found |
| design_600_24101276-ad9d-4944-b73e-53bb160363ad_1404_dldesign_0_cycle1_af2pred (protein) SLKEEIKNKEKSGKNNVEAAKMAAEEGDITFAKSAIAAAKKAIEQLKELAKKATPEVAKEGKEAAEKLEKEREEAEKLLKKKEA | not found |
| design_600_24101276-ad9d-4944-b73e-53bb160363ad_1126_dldesign_0_cycle1_af2pred (protein) SEEAKKLLEELKKAAEEAIAKAKELEKEDPAKAAEYAKKALKELRAKGKEIAELDPAFAPEAGAEVQKVQEYRAEAEAKALRKK | not found |
| design_600_24101276-ad9d-4944-b73e-53bb160363ad_1809_dldesign_0_cycle1_af2pred (protein) SMEKEEAVKRREKAIEKGEKAIEEAAKEGIEAAEKAKEVMKELKKEAEKFGKETGPEGEKAAKTIKRIAENTEHGLEAIIRREKE | not found |
| design_600_24101276-ad9d-4944-b73e-53bb160363ad_1283_dldesign_0_cycle1_af2pred (protein) EEEKKEIAKKTEEYYKELLKVAKEVAAKDPSKKPELAKLTDEAAQYVAEAKAGLNPEEALEKVKKLLEEAKKIA | not found |

— article PMC13494018
